In PubChem BioAssay (EPA / NIEHS) one finds outcome and AC50 data, which are given here for 24 compounds.

SMILES strings stand for the structures. Calls of active or inactive are those of the source. The calls were made as follows: active = hit-call score of the fitted dose curve at least 0.9, where 1 is the maximum; inactive = score below 0.9.

The nature of this experiment: ATG_Oct_MLP_CIS: Attagene CIS-FACTORIAL HepG2 Assay for human Octamer-Binding Transcription Factor (Oct) (AID 2282993). As to conditions: HepG2 Attagene cis-factorial Oct reporter, mRNA; actives raise or lower the signal. In a few lines:
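HepG2 cells transiently transfected with cis-element-driven reporter transcription units (endogenous TF activity); 24 h compound exposure. Reporter mRNA quantified by RT-PCR, 6-FAM labelling, HpaI digestion and capillary electrophoresis; bidirectional fit versus DMSO baseline.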
Turning to `CCOC(=O)C1CC(=O)C(=C(O)C2CC2)C(=O)C1` (centres undefined), the compound was called inactive.

Take `CCCCCC/C=C/CCCCCCCC(=O)O`: the result was inactive.

In the case of `Oc1ccc(C2(c3ccc(O)c(C4CCCCC4)c3)CCCCC2)cc1C1CCCCC1`, the outcome was inactive.

As to `N#CCCOCCC#N`, the compound was called inactive.

For `CCCCCCCCCCCCCC[P+](CCCC)(CCCC)CCCC`, the AC50 was 0.903 µM (active).

With `CCc1cc(Cc2cc(CC)c(N)c(CC)c2)cc(CC)c1N`, the half-maximal activity concentration (AC50) was 41.9 µM (active).

As to `CC(C)(C)c1cc(Cc2cc(C(C)(C)C)c(O)c(C(C)(C)C)c2)cc(C(C)(C)C)c1O`, the call was inactive.

Turning to `O=C1OC(=O)c2ccc3c4c(ccc1c24)C(=O)OC3=O`, the outcome was inactive.

As for `OCCC(O)CO` (centres undefined), the compound was called inactive.

As for `Cc1ccc(O)cn1`, the compound was classed as inactive.

For the compound `CCOC(OCC)OCC`, the outcome was inactive.

As to `Brc1ccccn1`, the outcome was inactive.

Turning to `O=S(=O)(O)CCC(F)(F)C(F)(F)C(F)(F)C(F)(F)F`, the compound was called inactive.

`C[C@]12CC[C@H]3C(=CCc4cc(O)ccc43)[C@@H]1CCC2=O`: the outcome was inactive.

Consider `CCCCC(CC)COC(=O)c1ccc(N(C)C)cc1` (centres undefined), for which the compound was classed as inactive.

For `CN(C)C(C)(C)CO`, the compound was called inactive.

Take `O=S(=O)(O)c1ccc(Cl)cc1`: the call was inactive.

For the compound `N#Cc1ccccc1O`, the compound was classed as inactive.

With `CN(N=O)C(=O)N[C@@H]1[C@@H](O)[C@H](O)[C@@H](CO)O[C@@H]1O`, the call was inactive.

As to `O=C1c2c(O)ccc(Nc3ccc(CCO)cc3)c2C(=O)c2c([N+](=O)[O-])ccc(O)c21`, the outcome was inactive.

Turning to `CC(=O)CCC(C)C`, the compound was called inactive.

With `O=c1[nH]cccc1O`, the outcome was inactive.

On to `CCOCN(C(=O)CS(=O)(=O)O)c1c(C)cccc1CC`, for which the outcome was inactive.

In the case of `c1ccc(C[P+](c2ccccc2)(c2ccccc2)c2ccccc2)cc1`, the outcome was inactive.
